Most compounds without a hit are left out; they make up all but 15% or so of the library.
RORgamma inh: inhibitors of mouse ROR gamma transcriptional activity | 310,000 tested, 5.4% active | Potency, µM (top dose mostly 53.6 µM), for inactives: top-dose activity change, negative = inhibition, most hits filed as inhibitors | Drosophila S2 Gal4-RORgamma UAS-luciferase reporter, 20 h | AID 2551 | P51450; note: nearly all actives have a fitted effect of over 60% in size
Target sequence (P51450 whole entry, looked up, the tested form may be a part): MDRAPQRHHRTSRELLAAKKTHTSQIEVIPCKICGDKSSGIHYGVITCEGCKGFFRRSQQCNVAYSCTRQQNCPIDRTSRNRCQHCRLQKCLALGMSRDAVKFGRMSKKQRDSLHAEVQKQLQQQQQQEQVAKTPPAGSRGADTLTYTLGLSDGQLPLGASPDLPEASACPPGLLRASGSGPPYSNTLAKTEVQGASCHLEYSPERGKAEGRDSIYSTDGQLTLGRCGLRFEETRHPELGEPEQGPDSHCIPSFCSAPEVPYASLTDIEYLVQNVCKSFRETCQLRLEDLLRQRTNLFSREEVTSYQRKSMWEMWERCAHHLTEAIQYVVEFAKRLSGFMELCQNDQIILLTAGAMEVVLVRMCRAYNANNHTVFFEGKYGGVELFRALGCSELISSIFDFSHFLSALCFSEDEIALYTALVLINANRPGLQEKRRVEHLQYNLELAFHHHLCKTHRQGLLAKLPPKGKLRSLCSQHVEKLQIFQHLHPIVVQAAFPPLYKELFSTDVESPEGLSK
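Drosophila Schneider cells stably carrying a metallothionein-driven Gal4 DBD–ROR gamma fusion and a UAS-Photinus luciferase reporter were exposed to compound for 1 hr, then induced with copper sulfate (700 uM final) for 20 hr at ambient temperature before luminescence reading.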
VP16 counter: counter-screen for ROR gamma inhibitors: Gal4-VP16 reporter. Drosophila S2 Gal4-VP16 UAS-luciferase, luminescence, 20 h. Potency, µM (top dose mostly 53.6 µM), inactives show at the highest dose activity, negative = inhibition, most hits filed as inhibitors. 310,000 tested, 3.5% active;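 note: Gal4-VP16 expression switched on by copper sulfate through the metallothionein promoter; nearly all actives have a fitted effect of over 50% in size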
ELG1 DNA repair: ELG1-dependent DNA repair inhibition | HEK293T ELG1-luciferase reporter, luminescence, 16 h; DNA damage induced by 5-fluorouridine | Potency, µM (highest dose often 46.1 µM), inactives show at the top dose activity change, negative = inhibition, most hits filed as inhibitors | 330,000 tested, 2.3% active; note: nearly all actives have a fitted effect of over 55% in size
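HEK293T cells expressing luciferase-tagged ELG1 (2,000/well) received 5-Fluorouridine plus compound or DMSO for 16 hr at 37 °C. Luciferase was read by ONE-Glo luminescence after 30 min at room temperature.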
ALOX12 inh: ALOX12 (human) lipoxygenase inhibition; P18054; purified 12hLO, xylenol orange hydroperoxide absorbance; Potency, µM (top dose mostly 108 µM), for the others: at the highest dose activity change, negative = inhibition, actives largely listed as inhibitors; 580,000 tested, 1.1% active
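Hydroperoxide product was detected by ferrous iron/xylenol orange as the 573 to 405 nm absorbance ratio. Arachidonic acid at 40 uM (final) was turned over for 30 min at room temperature by 150 nM human 12hLO, pH 7.0 Hepes buffer, after 15 min compound preincubation.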
DT40 TDP1 no CPT: qHTS for Inhibitors of human tyrosyl-DNA phosphodiesterase 1 (TDP1): qHTS in cells in absence of CPT; DT40 Tdp1-/- hTDP1 cells, no CPT, ATP luminescence, 48 h; 420,000 tested, 15% active; Potency, µM (highest dose often 46.2 µM), inactives show at the highest dose activity change, negative = growth inhibition, most hits filed as inhibitors; note: nearly all actives have a fitted effect of over 55% in size
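Compound effects on proliferation are scored in DT40 Tdp1-/-;hTDP1 cells in the absence of CPT. ATP levels (CellTiter-Glo luminescence) are recorded after a ≥48 hr, 37 °C incubation.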
DT40 TDP1 CPT: growth inhibition of DT40 Tdp1-/-;hTDP1 cells with camptothecin (screen for TDP1 inhibitors) | chicken DT40 Tdp1-/-;hTDP1 cells + 20 nM CPT, ATP luminescence, 48 h | Potency, µM (titrated, usually from 46.2 µM), for inactives: at the highest dose activity change, negative = growth inhibition, hits mostly inhibitors | 420,000 tested, 12% active; note: nearly all actives have a fitted effect of over 55% in size
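Chicken DT40 Tdp1-/- cells stably complemented with human TDP1 were seeded at 400 cells/well in medium containing 20 nM camptothecin, exposed to pin-transferred compounds, and grown at 37 °C for at least 48 hr. Viability was read as ATP luminescence.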
* marks the source's active call; other numbers are inactive results; ? = inconclusive; / = no result given; [ ] = remark or other dose. Calls come from the whole dose curve; as a rule, active = well fitted curve in the direction sought with a large enough effect; inconclusive = small, poorly fitted or top-dose-only effect, or another doubt; inactive = no such curve, though single readings can be large; an effect the other way counts as inactive or inconclusive. % is set by controls: 0 for no effect and ±100 for the full control effect; potency is the fitted concentration of half-maximal effect.

SMILES	RORgamma inh	VP16 counter	ELG1 DNA repair	ALOX12 inh	DT40 TDP1 no CPT	DT40 TDP1 CPT
C=Cc1ccc(CC2(C)C(=O)Nc3ccc(-c4cccnc4)cc32)cc1 (centres undefined)	/	/	/	?	4.61µM*	?
CC(C)(C#N)C(=O)NCc1ccc(OCC(F)(F)F)cc1	/	/	/	24.7%	/	/
CCN(CC)C(=O)c1cc2sc3ccccc3c2s1	10.3%	-11.5%	?	15.8µM*	?	?
Cc1cccc(OCC(=O)Nc2cccc(-c3nc4ccccc4s3)c2)c1	/	/	/	-4.4%	?	?
Cc1cccc(C(=O)N2CCc3cc(CNS(=O)(=O)c4ccc(F)c(Cl)c4)ccc32)c1	/	/	/	0.0%	1.16µM*	1.64µM*
CC(NS(C)(=O)=O)C(=O)O (centres undefined)	/	/	/	9.4%	/	/
O=Cc1ccccc1Oc1ccc(F)c(Cl)c1	/	/	/	13.0%[12.5 µM]	/	/
COC(=O)c1ccc(NC(=O)CSc2nc3ncccc3[nH]2)cc1	16.9%	-4.1%	13.3%	0.0%	20.6µM*	-21.2%
O=C1c2ccccc2C(=Nc2ccccc2)C1c1cccc(Br)c1 (centres undefined)	-17.5%	-9.9%	0.0%	15.9%	?	10.3µM*
CC(C)n1cnnc1-c1nn(C)c2c1CN(C(=O)CC1CCCC1)CC2	/	/	/	40.1%	/	/
CN(C)c1ccc(CN(C)C2CCc3ccccc32)cc1 (centres undefined)	/	/	/	37.1%[176 µM]	/	/
Cc1ccc(/C=N/NC(=O)c2nnn(-c3nonc3N)c2-c2ccccc2)o1	10µM*	?	7.5%	0.9%	9.0%	6.2%
Cc1cccc(OCC(=O)N(Cc2ccc(N(C)C)cc2)Cc2ccco2)c1C	/	/	/	-5.9%	7.31µM*	?
O=C(Cc1n[nH]c(=O)c2ccccc12)Nc1ccccc1O	/	/	/	18.0%	/	/
Cc1cccc(Nc2ncnc3onc(-c4ccc(Cl)cc4)c23)c1C	/	/	/	-13.2%	-24.3%	-1.2%
FC(F)(F)c1ccc(CN2C[C@@H]3C(c4ccccc4)C4(c5cccnc5)CC3(C4)[C@H]2c2ccccc2)cc1 (some centres undefined)	-26.0%	-1.1%	-3.4%	-7.0%	?	?
CC1=C(C(=O)OCc2ccccc2)C(c2ccccc2Cl)NC(=O)N1C (centres undefined)	11.8%	1.4%	?	0.0%	?	?
COc1ccc(OCC(=O)NCc2ccc3c(c2)CCN3C(=O)c2cccc(C)c2)cc1	/	/	/	-4.8%	1.84µM*	1.84µM*
COc1ccc(Nc2nc(N)c(C(=O)c3ccc(OC)cc3)s2)cc1	26.1%	-0.6%	-17.7%	108.8%	1.64µM*	1.64µM*
Oc1ccc(/C=N/Nc2nc(-c3cccnc3)nc3ccccc23)c(O)c1	?	11.2µM*	16.4µM*	0.1%	4.11µM*	23.1µM*
COCC(C)NC(=O)Cc1n[nH]c(=O)c2ccccc12 (centres undefined)	/	/	/	6.6%	/	/
Cc1cccc(-c2noc(-c3ccccc3NC(=O)C3CC(=O)N(c4ccccc4C)C3)n2)c1 (centres undefined)	/	/	/	-3.6%	14.6µM*	23.1µM*
COc1ccc(C(=O)N2CCC3(CCC3OC)CC2)cn1 (centres undefined)	/	/	/	10.4%	/	/
C/C(Cn1cnc([N+](=O)[O-])n1)=N\NC(=O)c1ccccc1O	12.6µM*	?	-1.3%	8.3%	2.2%	4.6%
N#Cc1ccc(-c2nc3c(Cl)cc(C(F)(F)F)cn3c2Cc2ccsc2)cc1	/	/	/	?	-11.4%	-8.8%
SMILES	RORgamma inh	VP16 counter	ELG1 DNA repair	ALOX12 inh	DT40 TDP1 no CPT	DT40 TDP1 CPT
Cc1ccc(NC(=O)Cn2c(-c3cnccn3)nc(C)c(C)c2=O)cc1Cl	/	/	/	20.5%	/	/
COc1ccc(/C=C/C(=O)c2ccccc2)cc1Cn1nnc2ccccc21	?	?	14.1%	0.3%	23.1µM*	?
COc1cccc(CN2CCC(N3C(=O)C(OCC4CC4)C34CCCCC4)CC2)c1OC (centres undefined)	/	/	/	0.0%	/	/
Cc1cc(Cl)ccc1OCCCC(=O)Nc1cc(S(=O)(=O)N2CCOCC2)ccc1N1CCOCC1	/	/	/	6.5%	16.4µM*	?
CCC1NC(=O)c2ccccc2N1c1cccc(Cl)c1 (centres undefined)	/	/	/	?	16.4µM*	?
O=C(N/N=C/c1cc(Br)ccc1O)C(c1ccncc1)N1CCOCC1 (centres undefined)	5.01µM*	15.8µM*	-10.5%	-5.9%	8.2µM*	4.11µM*
COc1cccc(/C=N/NC(=O)C(c2ccncc2)N2CCOCC2)c1 (centres undefined)	5.0%	-1.8%	0.0%	125.6%	-19.1%	17.1%
CCc1ccc(S(=O)(=O)c2nnn3c2nc(NC2CCCC2)c2sccc23)cc1	/	/	/	-6.6%	?	23.1µM*
COc1cccc(OCCNC(=O)c2ccccc2Sc2ccccc2C#N)c1	19.9%	-1.7%	?	-23.0%	16.4µM*	?
CC1(C)CN(Cc2cc(C#N)ccc2F)CCO1	/	/	/	2.2%	/	/
CCNC(=O)c1c(NC(=O)Cc2coc3ccc(CC)cc23)sc2c1CCCC2	/	/	/	1.3%	-7.5%	-18.2%
Cc1cc(C)c(CNC(=O)c2cc(-c3ccccc3C)cc3c2OCCN3C)c(=O)[nH]1	/	/	/	112µM*	/	/
COc1ccc(C(=O)NCC2Cn3cccc3C(=O)N2Cc2ccccc2)cn1 (centres undefined)	/	/	/	21.9%	/	/
COc1ccc(CCC(=O)N2CCC(C(=O)N3CCCCCCNC(=O)CC3)CC2)cc1	/	/	/	-0.3%	/	/
CN(CC(=O)Nc1ccc(Cl)cc1C(F)(F)F)C1CCc2ccccc21 (centres undefined)	/	/	/	18.4%	/	/
Cc1nc(Sc2cccc(C(F)(F)F)c2)c2c(-c3cccs3)csc2n1	/	/	/	8.8%	/	/
Cc1ccc(S(=O)(=O)NC(=O)Nc2cc(C)ccc2F)cc1	0.8%	2.8%	-0.9%	0.0%	-5.1%	-0.9%
CCCCCC(=O)Nc1cc(S(=O)(=O)N2CCCCC2)ccc1N1CCCCC1	/	/	/	13.6%	14.6µM*	?
Cc1ccc(CN(Cc2ccco2)C(=O)COc2cccc(C)c2C)o1	/	/	/	0.0%	18.4µM*	16.4µM*
CCS(=O)(=O)c1ccccc1C(=O)Nc1ccc(-c2nc3ccccc3s2)cc1	/	/	/	-24.8%	14.6µM*	?
COc1ccc(OC)c(Nc2nc(NCCCN(C)C)nc(N)c2[N+](=O)[O-])c1	10µM*	10µM*	-1.2%	12.5%	4.61µM*	4.61µM*
C[S+](=O)([O-])N1CC2(CCCN2Cc2ccccn2)Cc2ccccc21 (centres undefined)	/	/	/	-18.7%[6.33 µM]	/	/
Cc1cc(C)c2oc(C(=O)NCC(c3cccs3)N3CCOCC3)cc(=O)c2c1 (centres undefined)	/	/	/	34.7%	/	/

Screening data as filed in PubChem.
